# Several values for one entry are separate records, joined by “and”; a condition that tells them apart may be missing. Equal values may be shown once. Inconclusive results are not listed. A call without a number means that no potency is given here. Activity calls are given as the source filed them. Calls follow the shape of the dose curve; as a rule, active = well fitted cell-killing curve with a large enough effect; inconclusive = small, poorly fitted or top-dose-only effect; inactive = flat fitted curve, though single readings scatter.
# Assay: Cell Viability - LYMP2-007 (AID 979);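 also: cells exposed to compound for 24 h before reading; nearly all actives have a fitted effect of over 60% in size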
# Conditions: LYMP2-007 lymphoblastoid cell viability; series mostly up to 92.2 µM
# Description: NIH Chemical Genomics Center [NCGC]
# NIH Molecular Libraries Screening Centers Network [MLSCN]
# National Institutes of Environmental Health Sciences [NIEHS]
# National Toxicology Program [NTP]
# We have developed a 1536-well cell-based assay for quantitative high throughput screening (qHTS) against a number of cell lines to determine in vitro cytotoxicity of small molecules. This particular assay uses a human lymphoblastoid cell line (LYMP2-007) purchased from Coriell Institute for Medical Research.
# NCGC Assay Protocol Summary:
# The CellTiter-Glo luminescent cell viability assay (Promega) is a homogeneous method to measure the number of viable cells in culture. The end point readout of this assay is based on quantitation of intracellular ATP, an indicator of metabolic activity, using the luciferase reaction. Luciferase catalyzes the oxidation of beetle Luciferin to oxyluciferin and light in the presence of ATP. The luminescent signal is proportional to amount of ATP present.
# Using the CellTiter-Glo luminescent cell viability assay, the amount of cellular ATP was measured in the lymphoblastoid cell line with complete culture medium following compound treatment for 24 hours. The assay was performed in opaque white Kalypsys 1536-well plates. In the screen, tetraoctylammonium bromide was used as positive control. Library compounds were measured for their ability to cause acute toxicity in the cell line, as reflected by a decrease in intracellular ATP levels, in a concentration-dependent manner. […] AC50 values were determined from concentration-response data modeled with the standard Hill equation.
# qHTS protocol for CellTiter Glo lymphoblastoid cellular assay
# [Step] [Parameter] [Value] [Description]
# 1. Reagent; 5 uL; 2500 lymphoblastoid cells/well
# 2. Time; 5 hr; 37 C incubation
# 4. Controls; 23 nL; Tetraoctylammonium bromide 6.4pM to 92 uM
# 5. Time; 24 hr; 37 C incubation
# 6. Reagent; 5 uL; CellTiter Glo reagent
# 7. Time; 30 min; Room Temperature
# 8. Detection; Luminescence; Viewlux plate reader
# Keywords: cell viability, cytotoxicity, lymphoblastoid cell line, luminescence, NTPHTS, NTPHTS_NCGC, NIEHS, DSSTox, MLSMR, MLSCN, NIH Roadmap, qHTS, NCGC
# Potency is read from the fitted curve at half-maximal effect.
row,Structure (SMILES),Potency
1,COC1=CC(=O)O[C@@H](/C=C/c2ccccc2)C1,inactive
2,Oc1cc(Cl)c(Cl)cc1Cl,inactive
3,C[C@H]1CCC[C@H](O)CCCCCc2cc(O)cc(O)c2C(=O)O1,inactive
4,[Cl-].[Cl-].[Hg+2],6.31 µM (active)
5,CCCCCCCCOC(=O)c1ccccc1C(=O)OCCCCCCCC,inactive
6,CC(C)(C)c1cc(O)ccc1O,inactive
7,C[C@H]1CC[C@@H]2[C@@H](C)[C@H]3[C@H](C[C@H]4[C@@H]5CC=C6CC(O[C@@H]7O[C@H](CO)[C@H](O)[C@H](O[C@@H]8O[C@H](CO)[C@@H](O)[C@H](O)[C@H]8O)[C@H]7O[C@H]7O[C@@H](C)[C@H](O)[C@@H](O)[C@H]7O)CC[C@]6(C)[C@H]5CC[C@]34C)N2C1 (stereo not given in full),50.1 µM (active)
8,O=C1C=CC(=O)C=C1,50.1 µM (active)
9,O=[N+]([O-])c1ccccc1,inactive
10,COc1ccc2c(c1OC)C(=O)OC2C1c2cc3c(cc2CCN1C)OCO3 (stereo not given),inactive
11,ClCC1CO1 (stereo not given),inactive
12,O=C1CCO1,inactive
13,NNC(N)=O,inactive
14,ClC(Cl)(Cl)Cl,inactive
15,[O]=[Cr](=[O])([OH])[O][Cr](=[O])(=[O])[OH],10 µM (active) and 12.6 µM (active) and 7.94 µM (active)
16,S=C=S,inactive
17,CCOC(=O)c1ccccc1C(=O)OCC,inactive
18,O=CC=O,inactive
19,O=Cc1ccco1,inactive
20,CCCCCl,inactive
21,[O]=[Cd],inactive
22,O=C/C=C/c1ccccc1,inactive
23,O=C1C2CC=CCC2C(=O)N1SC(Cl)(Cl)Cl (stereo not given),7.94 µM (active) and 5.01 µM (active)
24,C=CCN=C=S,inactive
25,O=C(O)C(Cl)(Cl)Cl,inactive
26,CC(C)Nc1ccc(Nc2ccccc2)cc1,25.1 µM (active)
27,CC(C)CCON=O,inactive
28,C[C@]12CCC(=O)C[C@@H]1CC[C@@H]1[C@@H]2CC[C@]2(C)[C@@H](O)CC[C@@H]12,inactive
29,ClC=C(Cl)Cl,inactive
30,Clc1ccccc1Cl,inactive
